In PubChem BioAssay (NCATS):
Records with an inconclusive call do not appear. The source made the active and inactive calls. Unless noted, the call rests on the fitted dose curve; in most records, active means well fitted curve in either direction with a large enough effect (not every such curve was filed as active); inconclusive means small, poorly fitted or top-dose-only effect, or another doubt; inactive means flat fitted curve, though single readings scatter.

Assays:
[1] = molecular target: Lysosomal acid glucosylceramidase (Homo sapiens) (UniProt P04062); assay: Glucocerebrosidase-p2 (AID 348; in the data active means potency below about 10 µM; further: potency means the concentration at half of the fitted maximal effect); conditions: purified GBA, blue fluorogenic substrate, 40 min
Lysosomal acid glucosylceramidase (Homo sapiens), sequence (P04062 whole entry, looked up): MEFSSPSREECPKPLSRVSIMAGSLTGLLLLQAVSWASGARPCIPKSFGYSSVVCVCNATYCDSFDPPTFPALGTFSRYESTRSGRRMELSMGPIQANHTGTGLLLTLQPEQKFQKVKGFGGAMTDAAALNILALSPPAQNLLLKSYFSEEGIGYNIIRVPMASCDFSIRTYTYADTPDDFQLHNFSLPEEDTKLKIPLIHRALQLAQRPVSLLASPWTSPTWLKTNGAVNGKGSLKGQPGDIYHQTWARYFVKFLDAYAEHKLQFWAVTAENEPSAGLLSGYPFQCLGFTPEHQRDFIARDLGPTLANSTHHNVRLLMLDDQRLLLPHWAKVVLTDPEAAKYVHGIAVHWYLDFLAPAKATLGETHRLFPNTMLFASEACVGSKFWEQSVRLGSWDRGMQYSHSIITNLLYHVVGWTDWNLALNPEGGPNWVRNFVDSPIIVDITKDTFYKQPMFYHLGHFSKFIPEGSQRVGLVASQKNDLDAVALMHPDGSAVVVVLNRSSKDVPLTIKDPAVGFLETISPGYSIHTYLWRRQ
Outline: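 Compounds titrated from 0.6 nM upwards against 0.2 nM enzyme in pH 5.9 citric acid/KH2PO4, taurocholate, tween-20; blue fluorogenic substrate 80 uM, 40 min room temperature, stopped and read Ex 365/Em 440 for AC50.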

[2] = AP1 Signaling Pathway (AID 357); conditions: ME-180 AP-1-bla reporter, EGF-induced, beta-lactamase ratio, 5 h; at 7.69 µM (top of the series) unless noted; further: on the % scale 0 is the no-effect control and ±100 the full control effect
Outline: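 AP-1-bla ME-180 cells with beta-lactamase reporter under AP-1 response element, stimulated with EC50 EGF; compounds titrated, 5 hours at 37 degrees Celsius. CCF4 read at 460/530 nm ratio; positive and negative modulators judged by AC50.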

[3] = Stat Signaling Pathway (AID 446); conditions: ME-180 SIE beta-lactamase reporter, IL-6 stimulated, 5 h; at 7.69 µM (top of the series) unless noted;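 further: ME-180 cervical cancer cells given 40 pM IL-6 alongside compound; SIE-controlled beta-lactamase reporter measured as 460/530 nm FRET emission ratio; on the % scale 0 is the no-effect control and ±100 the full control effect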
Outline: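 Screening format detects activators and inhibitors alike: ME-180 SIE-bla cells stimulated at 40 pM IL-6 for 5 hrs with compound, then dual-emission beta-lactamase read at 405 nm excitation.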

[4] = molecular target: Glucocorticoid receptor (Homo sapiens) (UniProt P04150); assay: GR-EFC Redistribution (AID 451; calls by dose curve; further: potency means the concentration at half of the fitted maximal effect); conditions: CHO-K1 GR-EFC translocation, beta-gal luminescence, 2 h
Glucocorticoid receptor (Homo sapiens), sequence (P04150 whole entry, looked up, the tested form may be a part): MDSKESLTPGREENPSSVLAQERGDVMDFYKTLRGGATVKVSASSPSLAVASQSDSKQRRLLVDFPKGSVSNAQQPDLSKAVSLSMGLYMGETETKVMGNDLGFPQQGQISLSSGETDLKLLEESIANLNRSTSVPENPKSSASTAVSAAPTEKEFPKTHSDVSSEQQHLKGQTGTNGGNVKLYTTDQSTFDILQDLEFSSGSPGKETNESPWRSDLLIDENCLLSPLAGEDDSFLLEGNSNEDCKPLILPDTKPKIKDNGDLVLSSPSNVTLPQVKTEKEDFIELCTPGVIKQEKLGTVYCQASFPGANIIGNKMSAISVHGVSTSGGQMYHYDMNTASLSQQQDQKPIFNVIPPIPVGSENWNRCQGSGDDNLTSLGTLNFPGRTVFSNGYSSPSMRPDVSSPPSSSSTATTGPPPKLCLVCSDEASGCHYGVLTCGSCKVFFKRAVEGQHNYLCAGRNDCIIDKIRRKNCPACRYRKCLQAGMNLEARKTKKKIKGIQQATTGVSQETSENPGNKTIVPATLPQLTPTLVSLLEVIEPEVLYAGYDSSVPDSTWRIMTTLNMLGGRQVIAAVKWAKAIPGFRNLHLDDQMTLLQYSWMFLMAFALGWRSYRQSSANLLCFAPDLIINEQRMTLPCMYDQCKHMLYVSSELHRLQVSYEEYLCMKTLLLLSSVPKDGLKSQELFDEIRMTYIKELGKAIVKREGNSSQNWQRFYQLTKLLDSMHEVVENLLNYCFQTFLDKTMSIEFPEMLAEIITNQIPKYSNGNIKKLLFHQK
Outline: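 CHO-K1 cells stably expressing nuclear-localized β-gal enzyme acceptor and GR fused C-terminally to the enzyme donor fragment; ligand-driven nuclear translocation restores β-gal by complementation. Compounds titrated up to 46 uM final, 2 h at 37 °C; luminescence read.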

[5] = molecular target: Mitogen-activated protein kinase 10 (Mus musculus) (UniProt Q61831); assay: JNK3 AlphaScreen Assay (AID 530); conditions: JNK3 lysate, c-Jun phosphorylation; series mostly up to 57.1 µM;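 further: kinase came from lysate of stimulated human HepG2 cells; signal reports phosphorylation of biotinylated GST-cJun 1-79 at Ser73 with 10 µM ATP; on the % scale 0 is the no-effect control and ±100 the full control effect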
Outline: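 Inhibitors reduce antibody binding to phosphorylated biotin-cJun, lowering AlphaScreen luminescence. Lysates from HepG2 cells pre-activated by IL-1beta plus TNF-alpha supplied JNK3; compounds were titrated.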

[6] = molecular target: 3',5'-cyclic-AMP phosphodiesterase 4B (Homo sapiens) (UniProt Q07343); assay: qHTS Assay for Inhibitors of PDE-IV (AID 607; active means well fitted activation curve with a large enough effect in the main read-out, with a control signal flat, not every such curve was filed as active; further: % of control where 0% means no effect); conditions: HEK293 ACTOne CNG channel cells, membrane potential fluorescence; series mostly up to 22.9 µM
3',5'-cyclic-AMP phosphodiesterase 4B (Homo sapiens), sequence (Q07343 whole entry, looked up): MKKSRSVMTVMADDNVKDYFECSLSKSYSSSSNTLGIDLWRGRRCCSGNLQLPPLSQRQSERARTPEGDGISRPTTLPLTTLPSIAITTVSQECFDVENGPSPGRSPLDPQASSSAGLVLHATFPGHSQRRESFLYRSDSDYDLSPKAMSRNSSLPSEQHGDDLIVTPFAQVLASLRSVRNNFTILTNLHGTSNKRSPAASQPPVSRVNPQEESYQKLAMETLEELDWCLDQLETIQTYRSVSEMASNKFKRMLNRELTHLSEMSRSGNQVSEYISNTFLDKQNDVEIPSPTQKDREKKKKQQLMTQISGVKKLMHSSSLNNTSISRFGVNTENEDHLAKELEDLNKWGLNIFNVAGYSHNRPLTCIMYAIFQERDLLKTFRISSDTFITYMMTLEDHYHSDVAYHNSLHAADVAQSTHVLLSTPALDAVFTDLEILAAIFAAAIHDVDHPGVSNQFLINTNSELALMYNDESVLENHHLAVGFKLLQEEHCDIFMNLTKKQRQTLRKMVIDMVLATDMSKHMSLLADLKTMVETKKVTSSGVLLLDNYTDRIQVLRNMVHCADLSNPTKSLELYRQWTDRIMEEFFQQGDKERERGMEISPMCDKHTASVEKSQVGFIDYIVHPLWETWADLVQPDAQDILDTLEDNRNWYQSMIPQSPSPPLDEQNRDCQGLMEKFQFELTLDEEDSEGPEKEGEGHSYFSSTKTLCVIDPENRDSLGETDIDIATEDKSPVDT
Outline: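 The readout is membrane depolarisation from a cAMP-sensing CNG channel, detected with a potential dye at ex 535/em 590. Cells were HEK293-derived (endogenous PDE-IV) at 1000 cells/well, titrated up to 22.9 uM final.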

[7] = Primary qHTS for small molecule stabilizers of the endoplasmic reticulum resident proteome: Secreted ER Calcium Modulated Protein (SERCaMP) assay (AID 1508630; active means well fitted curve in the direction sought with a large enough effect; an effect the other way counts as inactive or inconclusive; further: on the % scale 0 is the no-effect control and ±100 the full control effect); conditions: SH-SY5Y GLuc-SERCaMP (Gaussia luciferase released on ER calcium loss) secretion, thapsigargin, luminescence; series mostly up to 38.4 µM
Outline: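 GLuc-SERCaMP-expressing SH-SY5Y cells, pretreated 16 h with compound, are challenged with thapsigargin to empty ER calcium stores; after 4 h, coelenterazine is added directly to the medium and luminescence is imaged.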

[8] = NFAT Signaling Pathway (AID 444); conditions: Jurkat NFAT-bla M1, carbachol, beta-lactamase ratio, 5 h; at 7.69 µM (top of the series) unless noted
Outline: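 Jurkat cells carrying an NFAT-driven β-lactamase reporter and co-transfected muscarinic M1 receptor were treated with compound plus carbachol (1 uM final, an EC50 level) for 5 h at 37 °C. CCF4 loading followed for 1 h at RT; 460/530 nm ratio gave %activity.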

[9] = molecular target: Glucocorticoid receptor (Homo sapiens) (UniProt P04150); assay: GR-GFP Redistribution (AID 450;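 active means compounds whose dose series gives a full or clear partial fitted curve of increased nuclear translocation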; further: potency means the concentration at half of the fitted maximal effect); conditions: U2OS GR-GFP nuclear translocation, laser cytometry, 2 h
[10] = molecular target: Cytochrome P450 3A4 (Homo sapiens) (UniProt P08684); assay: qHTS Assay for Activators of Cytochrome P450 3A4 (AID 885; active means well fitted curve in the direction sought with a large enough effect; an effect the other way counts as inactive or inconclusive; further: nearly all actives have a fitted effect of over 65% in size); conditions: recombinant CYP3A4, Luciferin-PPXE luminescence, 60 min; series mostly up to 57.1 µM
Cytochrome P450 3A4 (Homo sapiens), sequence (P08684 whole entry, looked up): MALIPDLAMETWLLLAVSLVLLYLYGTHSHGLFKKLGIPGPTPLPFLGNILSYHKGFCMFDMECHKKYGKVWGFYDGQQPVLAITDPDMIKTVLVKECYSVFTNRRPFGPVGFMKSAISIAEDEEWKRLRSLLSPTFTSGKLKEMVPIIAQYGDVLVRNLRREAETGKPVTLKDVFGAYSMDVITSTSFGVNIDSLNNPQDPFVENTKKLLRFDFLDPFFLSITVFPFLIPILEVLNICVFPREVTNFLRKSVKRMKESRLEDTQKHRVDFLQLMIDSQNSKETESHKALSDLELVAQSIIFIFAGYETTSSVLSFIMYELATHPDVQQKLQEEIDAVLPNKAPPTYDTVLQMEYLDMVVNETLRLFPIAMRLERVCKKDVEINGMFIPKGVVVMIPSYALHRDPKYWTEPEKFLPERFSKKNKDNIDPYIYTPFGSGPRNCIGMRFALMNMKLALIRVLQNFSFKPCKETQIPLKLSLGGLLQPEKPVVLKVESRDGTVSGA
Outline: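 Steps: enzyme/substrate mix dispensed; compound added, 10 min RT; NADPH regeneration solution added, 60 min RT; luciferin detection buffer stops reaction; 20 min later luminescence measured.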

[11] = molecular target: Cytochrome P450 2D6 (Homo sapiens) (UniProt P10635); assay: qHTS Assay for Inhibitors and Substrates of Cytochrome P450 2D6 (AID 891; active means well fitted curve in the direction sought with a large enough effect; an effect the other way counts as inactive or inconclusive; further: potency means the concentration at half of the fitted maximal effect; nearly all actives have a fitted effect of over 60% in size); conditions: recombinant CYP2D6, luciferin-ME EGE luminescence; series mostly up to 57.1 µM
Cytochrome P450 2D6 (Homo sapiens), sequence (P10635 whole entry, looked up): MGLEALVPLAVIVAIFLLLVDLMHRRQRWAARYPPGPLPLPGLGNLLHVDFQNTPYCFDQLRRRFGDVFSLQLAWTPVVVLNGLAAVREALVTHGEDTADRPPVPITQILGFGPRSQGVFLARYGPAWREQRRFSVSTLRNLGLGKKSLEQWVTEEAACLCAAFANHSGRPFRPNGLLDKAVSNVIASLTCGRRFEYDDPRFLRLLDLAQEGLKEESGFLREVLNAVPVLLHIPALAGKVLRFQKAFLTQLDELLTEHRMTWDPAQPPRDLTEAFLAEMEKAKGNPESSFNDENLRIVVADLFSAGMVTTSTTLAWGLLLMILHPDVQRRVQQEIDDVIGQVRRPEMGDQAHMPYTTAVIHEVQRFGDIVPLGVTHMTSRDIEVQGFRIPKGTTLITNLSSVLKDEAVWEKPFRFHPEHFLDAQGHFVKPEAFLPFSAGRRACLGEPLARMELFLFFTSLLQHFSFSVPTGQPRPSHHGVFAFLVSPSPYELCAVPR
Outline: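 Human CYP2D6 (5 nM) with 30 uM Luciferin-ME EGE (at Km) in 100 mM KPO4, compound preincubated 10 min, then NADPH regeneration system for 60 min at room temperature. Luciferin read by luminescence; normalized to 1.43 uM quinidine.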

[12] = molecular target: Cytochrome P450 3A4 (Homo sapiens) (UniProt P08684); assay: qHTS Assay for Inhibitors and Substrates of Cytochrome P450 3A4 (AID 884; active means well fitted curve in the direction sought with a large enough effect; an effect the other way counts as inactive or inconclusive; further: on the % scale 0 is the no-effect control and ±100 the full control effect; nearly all actives have a fitted effect of over 50% in size); conditions: recombinant CYP3A4, Luciferin-PPXE luminescence; series mostly up to 57.1 µM
Outline: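 20 nM human CYP3A4 with 25 uM Luciferin-PPXE (at KM) in 200 mM KPO4, preincubated 10 min with compound; NADPH regeneration started a 60 min RT reaction. Luciferin detected by luminescence, normalized to 57 uM ketoconazole as full inhibition.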

[13] = qHTS Assay for Identification of Small Molecule Agonists for Hypoxia Response Element Signaling Pathway (AID 914; active means well fitted activation curve with a large enough effect in the signal ratio, with a control signal flat, not every such curve was filed as active; the % refers to the signal ratio; further: % of control where 0% means no effect); conditions: ME-180 (cervical carcinoma) HRE-bla reporter, beta-lactamase ratio, CoCl2, 17 h; activation: hits give high values
Outline: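 HRE-bla ME-180 cells with beta-lactamase reporter under hypoxia response element, compounds with EC50 CoCl2 for 17 hours at 37 C. CCF4 substrate, 460nm/530nm emission ratio gave %Activity; AC50 from titration series.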

[14] = Confirmation and Secondary Assay for Modulators of Hemoglobin Beta Chain Splicing at IVS2 705 locus (AID 930; active means well fitted curve in the direction sought with a large enough effect; an effect the other way counts as inactive or inconclusive;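 further: HeLa cells stably expressing the EGFP-705 splicing reporter; GFP fluorescence per well restored by corrected splicing of the IVS2-705 intron in EGFP; % of control where 0% means no effect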); conditions: HeLa EGFP-705 splicing reporter, GFP fluorescence, 48 h; series mostly up to 38.3 µM
Outline: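 HeLa cells stably carrying EGFP interrupted by mutant beta-globin intron 2 (IVS2-705) treated 2 days at 37C with compound; 500 nM antisense PNA as control. Correct splicing read as total peak GFP intensity per well by laser-scanning cytometry.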

[15] = molecular target: Ubiquitin carboxyl-terminal hydrolase 1 (Homo sapiens) (UniProt O94782); assay: Inhibitors of USP1/UAF1: Pilot qHTS (AID 504865; active means well fitted curve in the direction sought with a large enough effect; an effect the other way counts as inactive or inconclusive;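 further: rhodamine fluorescence freed from ubiquitin-rhodamine substrate followed over time; top concentration of the series differs between compounds; on the % scale 0 is the no-effect control and ±100 the full control effect; nearly all actives have a fitted effect of over 35% in size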); conditions: purified USP1/UAF1, Ub-rhodamine cleavage fluorescence; series mostly up to 54.9 µM
Ubiquitin carboxyl-terminal hydrolase 1 (Homo sapiens), sequence (O94782 whole entry, looked up): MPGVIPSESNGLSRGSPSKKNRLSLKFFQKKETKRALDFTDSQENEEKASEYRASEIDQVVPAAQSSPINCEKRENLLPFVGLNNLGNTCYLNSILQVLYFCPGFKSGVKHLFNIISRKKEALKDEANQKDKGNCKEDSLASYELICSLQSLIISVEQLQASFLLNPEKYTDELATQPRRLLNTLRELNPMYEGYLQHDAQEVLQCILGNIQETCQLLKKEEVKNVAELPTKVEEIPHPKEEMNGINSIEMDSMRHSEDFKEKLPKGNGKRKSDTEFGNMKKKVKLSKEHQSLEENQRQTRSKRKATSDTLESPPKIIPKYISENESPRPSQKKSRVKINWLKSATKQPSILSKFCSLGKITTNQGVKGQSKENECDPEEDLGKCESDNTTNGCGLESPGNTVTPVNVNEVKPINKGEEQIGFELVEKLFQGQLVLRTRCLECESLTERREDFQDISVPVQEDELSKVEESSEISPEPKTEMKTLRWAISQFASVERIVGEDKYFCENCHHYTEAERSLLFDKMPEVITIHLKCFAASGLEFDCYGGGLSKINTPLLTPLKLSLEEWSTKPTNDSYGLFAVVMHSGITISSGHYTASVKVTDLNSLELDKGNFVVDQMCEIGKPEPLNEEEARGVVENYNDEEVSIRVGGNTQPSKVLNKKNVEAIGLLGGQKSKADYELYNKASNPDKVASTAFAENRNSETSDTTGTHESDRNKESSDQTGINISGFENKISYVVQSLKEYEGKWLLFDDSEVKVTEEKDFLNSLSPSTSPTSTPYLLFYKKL
Outline: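 Deubiquitinase activity followed as kinetic rhodamine fluorescence release from 150 nM Ub-Rho. 1 nM USP1/UAF1 with compound, after 15 min room-temperature preincubation, in HEPES pH 7.8 buffer containing TCEP, EDTA, BSA and Tween-20.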

O=S(=O)(c1ccccc1)N1CCC2(CCCN(Cc3ccccc3)C2)CC1
inactive: Potency [1] > 11.4 µM | activity change, negative = inhibition [2] 10.9% | activity, negative = inhibition [3] 5.57% | Potency [4] > 46 µM | Potency [5] | Potency [6] | outcome [7]

O=C(Nc1ccccc1)N1CCCC2(CCN(C(=O)c3cccc(F)c3)CC2)C1
inactive: Potency [1] > 11.4 µM | activity change, negative = inhibition [2] -6.89% | activity, negative = inhibition [3] -6.85% | Potency [4] > 46 µM | Potency [5] | outcome [7]

N#CCCn1c(=O)cnc2cnc(Nc3ccccc3)nc21
inactive: Potency [1] > 11.4 µM | activity change, negative = inhibition [2] -26.6% | activity change, negative = inhibition [8] -3.19% | Potency [9] > 9.22 µM | Potency [4] > 46 µM | Potency [5] | outcome [7]

O=C(Oc1ccccc1)N1CCC[C@@]2(CCN(c3ccccc3)C2)C1
inactive: Potency [1] > 11.4 µM | activity change, negative = inhibition [2] -15.6% | activity, negative = inhibition [3] -1.51% | Potency [4] > 46 µM | Potency [5] | Potency [6] | outcome [7]

O=C(c1cnccn1)N1CCC2(CCCN(c3ccncc3)C2)CC1
inactive: Potency [1] > 11.4 µM | activity change, negative = inhibition [2] -3.01% | activity, negative = inhibition [3] -6.12% | Potency [4] > 46 µM | Potency [5] | Potency [6] | outcome [7]

COCC(=O)N1CCC[C@@]2(CCN(Cc3nccs3)C2)C1
inactive: Potency [1] > 11.4 µM | activity change, negative = inhibition [2] -2.92% | activity, negative = inhibition [3] 4.7% | Potency [4] > 46 µM | Potency [5] | Potency [6] | Potency [10] | outcome [7]

COc1ccc(C(=O)N2CCC[C@@]3(CCN(Cc4ccccc4)C3)C2)cc1
inactive: Potency [1] > 11.4 µM | activity change, negative = inhibition [2] 13% | activity, negative = inhibition [3] -4.24% | Potency [4] > 46 µM | Potency [5] | Potency [6] | Potency [10] | outcome [7]
active: Potency [11] 7.94 µM

N#Cc1ccc(CN2CCC3(CC2)CCN(C(=O)c2csnn2)CC3)cc1
inactive: Potency [1] > 11.4 µM | activity change, negative = inhibition [2] 3.47% | activity, negative = inhibition [3] -1.95% | Potency [4] > 46 µM | Potency [5] | Potency [6] | outcome [7]

N#Cc1ccc(CN2CCC3(CC2)CCN(C(=O)c2cnccn2)CC3)cc1
inactive: Potency [1] > 11.4 µM | activity change, negative = inhibition [2] 4.06% | activity, negative = inhibition [3] -7.54% | Potency [4] > 46 µM | Potency [5] | Potency [6] | outcome [7]

COc1ccc(C(=O)N2CCC3(CCCN(c4ccncc4)C3)CC2)cc1
inactive: Potency [1] > 11.4 µM | activity change, negative = inhibition [2] 7.18% | activity, negative = inhibition [3] 8.4% | Potency [4] > 46 µM | Potency [5] | Potency [6] | outcome [7]

O=C(c1cnccn1)N1CCC2(CC1)CCN(c1cccc(-c3ccccc3)c1)CC2
inactive: Potency [1] > 11.4 µM | activity change, negative = inhibition [2] -9.46% | activity, negative = inhibition [3] -13.7% | Potency [4] > 46 µM | outcome [7]

O=C(c1ccco1)N1CCC2(CC1)CCN(c1ccccn1)CC2
inactive: Potency [1] > 11.4 µM | activity change, negative = inhibition [2] -7.81% | activity, negative = inhibition [3] -0.852% | Potency [4] > 46 µM | Potency [5] | Potency [6] | Potency [12] | outcome [7]

Cc1noc(C)c1C(=O)N1CCC2(CC1)CCN(C(c1ccccc1)c1ccccc1)CC2
inactive: Potency [1] > 11.4 µM | activity change, negative = inhibition [2] -6.81% | activity, negative = inhibition [3] 10.1% | Potency [4] > 46 µM | Potency [5] | activation [13] -2.4% | outcome [7]

COc1ccc(C(=O)N2CCC3(CCCN(c4ccc(-c5ccccc5)cc4)C3)CC2)cc1
inactive: Potency [1] > 11.4 µM | activity change, negative = inhibition [2] -8.58% | activity, negative = inhibition [3] 0.229% | Potency [4] > 46 µM | Potency [5] | Potency [6] | outcome [7]

CN(C)Cc1ccccc1-c1cncnc1Nc1ccc(F)cc1
inactive: Potency [1] > 11.4 µM | activity change, negative = inhibition [2] 18.9% | activity, negative = inhibition [3] 15.8% | Potency [9] > 46 µM | Potency [4] > 46 µM | Potency [5] | Potency [6] | outcome [14] | Potency [15] | outcome [7]
